# Screening data deposited in PubChem BioAssay by The Scripps Research Institute Molecular Screening Center.
# This is a sample that favours compounds with a hit; in the whole collection about 2.8% have one here.
# SMARCA2 act – SMARCA2 (BRM) function activators, primary screen, cell-based, luminescence, high throughput; MG213 cells, MMTV-luciferase reporter, dexamethasone, overnight; activation, % at 9.1 µM; hit rate 1% among 370,000; in the data active means activation above about 7.8%;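 further: 0% = vehicle wells and 100% = reference activator wells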
# MsrA inhibitor – bovine MsrA enzyme inhibitors, primary screen, biochemical, absorbance, HTS; Methionine sulfoxide reductase A (Bos taurus); purified bovine MsrA, absorbance read-out; inhibition, % at 15.5 µM; hit rate 0.75% among 360,000; AID 651718, 2012;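 further: 0% = vehicle wells with enzyme and 100% = reference inhibitor wells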
# bovine MsrA act – bovine MsrA enzyme activators, primary screen, biochemical, absorbance, HTS | purified bovine MsrA, absorbance read-out | activation, % at 10.6 µM | hit rate 0.3% among 360,000; in the data active means activation above about 7.5%;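 further: 0% = vehicle and 100% = reference activator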
# proKLK7 act – proKLK7 zymogen activators, primary screen, biochemical, fluorescence intensity; AID 652039, 2013; purified proKLK7, EDANS-DABCYL substrate fluorescence; 100% is mature enzyme control, 0% vehicle; activation, % at 7 µM; hit rate 0.9% among 370,000; Kallikrein-7 (Homo sapiens), P49862;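 active means activation above the mean of all tested compounds plus 3 SD, computed per campaign excluding outliers beyond control limits, cut at about 13% in these data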
# Target sequence (P49862 whole entry, looked up): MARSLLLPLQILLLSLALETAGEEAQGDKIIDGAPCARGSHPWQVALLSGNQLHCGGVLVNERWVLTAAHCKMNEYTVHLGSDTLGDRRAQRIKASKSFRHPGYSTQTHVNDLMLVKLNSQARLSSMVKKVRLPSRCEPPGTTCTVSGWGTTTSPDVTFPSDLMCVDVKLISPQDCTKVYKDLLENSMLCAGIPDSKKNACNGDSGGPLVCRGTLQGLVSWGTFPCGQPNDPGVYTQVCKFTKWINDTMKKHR
# MsrA inh confirm – bovine MsrA inhibitors, retest, confirmation, biochemical, absorbance, HTS; shares compounds with MsrA inhibitor; purified bovine MsrA, absorbance read-out; inhibition, % at 15.5 µM; hit rate 41% among 2,300;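 further: coupled to thioredoxin reductase with NADPH and selenocystamine and DMSO as substrate; 0% = vehicle only and 100% = full effect of reference inhibitor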
# Numbers without * were called inactive; nt = not tested or not shown. Unless noted, no stated cut-off is given here; in the data, active means inhibition above about 4.5%; inactive means the rest.
SMILES,SMARCA2 act,MsrA inhibitor,bovine MsrA act,proKLK7 act,MsrA inh confirm
O=C1NCCN1C(=O)c1cccc(Cl)c1,-2,12*,0,0,9.9*
COc1cc(OC)cc(-c2c(C#Cc3ccsc3)c3cc(-c4cccc5[nH]cc(C=O)c45)ccc3n2C)c1,-1,4.9*,-11,-12,3
O=C(c1ccc(-c2ccc(Cl)cc2Cl)o1)N1CCOCC1,1,2,-4,0,nt
COc1cc(/C=N/NC(=O)c2ccc(-n3cccc3)cc2)ccc1O,-2,5.9*,-5,1,4.8*
CCOC(=O)N1CCN(S(=O)(=O)c2ccc3c4c(cccc24)C(=O)N3)CC1,-2,2,-5,9,nt
O=[N+]([O-])c1ccc(Nc2ccccn2)c([N+](=O)[O-])c1,0,5.3*,-13,0,4
CC(=O)c1cc2c(cc1NS(=O)(=O)c1ccccc1C)OCO2,-3,2,nt,0,nt
COc1cc2c(cc1OC)CN(c1ccc([N+](=O)[O-])cc1Cl)CC2,-4,4.8*,-1,0,1
Cc1ccc2cc(/C=N/NC(=O)CN3CCOCC3)c(Cl)nc2c1,1,5.0*,-3,-2,3
N#C/C(=C\c1ccccn1)c1ccccn1,3,0,-10,0,nt
O=C(CSc1ccccn1)N/N=C/C=C/c1ccccc1,-3,4.9*,-6,0,2
COc1ccccc1NS(=O)(=O)c1ccc(N/N=C/c2ccccc2OCC(=O)O)c([N+](=O)[O-])c1,-3,5.4*,-4,0,3
CCN(c1ccccc1)c1nc2nonc2nc1NCCO,-1,13*,-4,0,9.4*
CN(C)c1ccc(/C=N/NC(=O)c2ccc3c(c2)OCCO3)cc1,6,5.0*,-4,1,5.5*
N/C(=N\N=C\c1ccc2c(c1)OCO2)c1nonc1N,2,7.3*,-7,0,4
O=C(NC(=S)Nc1cccc2ncccc12)c1ccco1,0,-1,-3,-1,nt
CCOC(=O)C1=C(O)/C(=C/c2ccc(OCC(=O)O)c(OCC)c2)SC1=Nc1ccc(OC)cc1,-3,4.7*,-2,-2,3
COc1cc(Nc2ccn3nccc3n2)cc(OC)c1OC,-2,1,-3,0,nt
NC(=O)c1ncn([C@@H]2O[C@H](C(=O)N3CCN(Cc4ccccn4)CC3)[C@@H](O)[C@H]2O)n1,2,-1,nt,0,nt
C[C@H](c1ccccc1)N1C[C@@H](COCc2ccccc2)Oc2cccc(N3CCCCC3)c2S1(=O)=O,-5,0,nt,-1,nt
O=[N+]([O-])c1ccccc1S(=O)(=O)Nc1ccc(-c2ccc(N3CCCC3)nn2)cc1,3,5.0*,-3,0,2
C/C(=C\c1ccc(C)o1)C(=O)c1c(C)cc(C)[nH]c1=O,1,7.3*,-8,-1,4
O=C(Nc1nc2c(s1)CCCC2=O)c1cnccn1,-1,4.7*,-4,0,3
O=Cc1cn(-c2ccccc2)nc1-c1ccc2c(c1)OCCO2,4,17*,-2,1,12*
O=C(COC(=O)Cn1[nH]c(=O)c2ccccc2c1=O)NNC(=O)c1ccc(Br)cc1,-1,0,0,0,nt
SMILES,SMARCA2 act,MsrA inhibitor,bovine MsrA act,proKLK7 act,MsrA inh confirm
Cc1ccc(C(O)c2ncc(-c3ccc(F)cc3)[nH]2)cc1F (configuration not stated),-2,-1,-3,0,nt
O=C(CSc1nccn1Cc1ccc(F)cc1)Nc1ccc(F)cc1F,-1,-1,-13,0,nt
COC(=O)/C=C1\S/C(=N/N=C/c2ccco2)NC1=O,-3,4.7*,-4,0,4
CCOc1cc(/C=N/NC(=O)c2ccc3c(c2)OCCO3)cc(Br)c1O,0,6.0*,-4,0,6.9*
COC(=O)CCC(C(=O)CN1C(=O)c2ccccc2C1=O)N1C(=O)c2ccccc2C1=O (configuration not stated),-1,-1,-1,0,nt
CC(C)(C)n1ncc2c(=O)n(CC(=O)NCc3ccccc3)cnc21,2,0,-2,0,nt
CC1CC(C(F)(F)F)n2ncc(C(=O)O)c2N1 (configuration not stated),0,0,-2,0,nt
CC(=O)N1CCCN(C(=O)CCn2nnc3ccccc32)CC1,-2,nt,nt,-1,nt
Cc1cccnc1C(c1ccc(F)cc1)N(C)C(=O)C1CCN(CCOc2ccc(Cl)cc2Cl)CC1 (configuration not stated),-5,-1,0,-1,nt
CCC(=O)/C=C1\Sc2ccc(OC)cc2N1CC,-3,5.7*,-7,0,4
O=C1/C(=C/c2ccc(C(=O)O)cc2)CCC/C1=C\c1ccc(C(=O)O)cc1,0,8.8*,-5,1,6.6*
O=C(NCC1CC1)c1cc([N+](=O)[O-])cc([N+](=O)[O-])c1,-2,8.5*,4,0,7.1*
CNC(=O)C[C@H]1C(=O)N(c2ccc(Br)cc2)C[C@@H]1CSC,-3,5.6*,-1,0,3
O=C(N/C(=C/c1ccccc1)C(=O)N1CCOCC1)c1ccc([N+](=O)[O-])cc1,-1,1,-3,-1,nt
O=C(CCCN1C(=O)S/C(=C\c2ccccc2)C1=O)NNC(=O)c1ccccc1O,-10,4.7*,-6,0,4
CCc1ccc(CNC(=O)C(=O)NCC2CCCO2)cc1 (configuration not stated),0,0,-2,1,nt
C#CCNC(=O)C[C@H]1C[C@@]2(C(=O)OC)C(=C[C@H](COCc3ccccc3)O[C@@H]2C)N(Cc2ccc(Cl)cc2Cl)C1=O,1,nt,nt,1,nt
CC(C)[C@@H]1NC(=O)[C@@H]2CSCCS(=O)(=O)N2C1=O,4,-1,nt,-1,nt
NCC(=O)Nc1ccc(Cl)cc1C(=O)c1ccc[nH]1,-5,5.0*,-12,0,1
COC1C(OC(=O)/C=C/C=C/C=C/C=C/C(=O)O)CCC2(CO2)C1C1(C)OC1CC=C(C)C (configuration not stated) (tested in a mixture with another compound),0,8.8*,-5,1,12*
Cc1ccc(C)c(OCC(=O)N/N=C\c2cccn2C)c1,-2,5.1*,-14,1,1
CCCN(CCC)C1=CC(=[N+]2CCCC2)CC(C)(C)C1,-4,5.1*,-9,0,4
COc1cc(/C=N/NC(=O)c2cc(-c3cccs3)nc3ccccc23)ccc1O,-3,4.9*,-4,-12,4
O=C(N/C=N/OCc1ccc(Cl)cc1Cl)NOCc1ncc(C(F)(F)F)cc1Cl,-2,15*,0,1,11*
CCOC(=O)COc1ccc(C(C)c2ccc(NC(=O)OC(C)(C)C)cc2)cc1 (configuration not stated),-5,nt,nt,0,nt
NS(=O)(=O)c1ccc(CNC(=O)c2ccc(C(=O)c3ccccc3)cc2)cc1,2,-1,-3,0,nt
